ChEMBL document CHEMBL3988442, “University of Dundee, Small-Polar-MMV Screening Library” (2021)
Screen size: about 48,000 compounds; about 13,000 (27%) showed an effect of 50% or more. The list shows a part of the results.

Tested on: Wolbachia pipientis
Assay: Anti-Wolbachia Cell-Based Screen
Type: functional
Parameters: scale not given: in the data most compounds retested in dose-response had high values
Settings: 5 µM

Row | SMILES | Percent Effect
1 | O=C(O)C(F)(F)F.O=C(c1cccnc1)N1CCC2(CCN(C(=O)c3ccco3)CC2)C1 | 98.34%
2 | CNS(=O)(=O)Cc1ccc(CNC(=O)c2ccccn2)cc1 | 102.4%
3 | Cc1cc(C)n(CC2CCCCN2CC(=O)Nc2c(C)n[nH]c2C)n1 (stereo not given) | 1.6%
4 | CCNC(=O)CN(CC)S(=O)(=O)c1c(Br)cc2[nH]c(=O)oc2c1Cl | -2.285%
5 | CC[C@H](CO)NC(=O)c1coc(COc2cccc(F)c2F)n1 | -21.32%
6 | CCC[C@H]1CN(Cc2cncn2C)C[C@@H]1NC(=O)C1(COC)CCC1 | -8.158%
7 | O=C(Nc1ccc2scnc2c1)N1CCN([C@H]2CCCC[C@@H]2O)CC1 | -4.588%
8 | CCN(C)C(=O)c1cc(-c2ccn(C(C)C)n2)n2ccccc12 | 6.69%
9 | Cc1nc(CN(C)Cc2nc(-c3sccc3C)oc2C)no1 | -9.354%
10 | CCn1nc(C)c(CN(CCOC)C(=O)c2ccc(=O)[nH]n2)c1C | -5.597%
11 | CCc1ccc(C2CC(=O)Nc3cc(NS(C)(=O)=O)ccc32)o1 (stereo not given) | 85.79%
12 | CCc1nc(CN2CCCN(C(=O)C(C)COC)CC2)cs1 (stereo not given) | 7.127%
13 | Cc1oc(-c2ccoc2)nc1CN1CCCCC1CCc1ccccc1 (stereo not given) | -13.12%
14 | Cc1cc(Cc2cccc(C(F)(F)F)c2)cc(C2CCCNC2)n1 (stereo not given) | 97.1%
15 | Cc1noc([C@@H]2C[C@H]3OCC[C@H]3N(CC3CCCC3)C2)n1.O=C(O)C(F)(F)F | -10.41%
16 | Cc1ccc(C(=O)N(C)Cc2csc(C)n2)c(=O)[nH]1 | 127.5%
17 | c1cncc(CN2CCC(NCCc3ccc4c(c3)OCO4)CC2)c1 | 3.399%
18 | O=S(=O)(Nc1cnn(C2CCOCC2)c1)c1c(F)cccc1F | -13.72%
19 | O=C(c1cc(=O)[nH]c(=O)[nH]1)N1CCCCC1c1nc2cc(F)ccc2[nH]1 (stereo not given) | -7.879%
20 | O=C(NC[C@H]1OC[C@@H](NC2CCC(F)(F)CC2)[C@@H]1O)N1CCOCC1 | -13.75%
21 | CC(C)[C@@H]1CN(C(=O)NCc2ccco2)C[C@H]1NS(=O)(=O)N(C)C | 8.904%
22 | CN(Cc1cccnc1)C[C@@H]1OC[C@H]2CN(Cc3ccco3)CC[C@H]21.O=C(O)C(F)(F)F.O=C(O)C(F)(F)F.O=C(O)C(F)(F)F | 9.505%
23 | NC(=O)Cn1ccc(NC(=O)C2(c3cccc(F)c3)CCC2)n1 | -8.022%
24 | Cc1nnc(SCCCNC(=O)Nc2ccc3c(c2)OCO3)s1 | 7.014%
25 | Nc1cc(-c2cccc3ccnn23)ccn1 | -7.377%

Row | SMILES | Percent Effect
26 | CC(C)c1ccc(CNC(C)c2ccc(S(C)(=O)=O)cc2)cc1 (stereo not given) | 0.134%
27 | Cc1ccc(N2CCCC(N(C)Cc3noc(C4CC4)n3)C2)nn1 (stereo not given) | -34.27%
28 | Cc1nc(C)n(CC2CCCCN2CC(=O)Nc2cc(C)on2)n1 (stereo not given) | 106.4%
29 | Cc1cnccc1-n1nc(C(C)C)nc1CCc1cnccn1 | -10.93%
30 | CN(Cc1ccc(C(=O)Nc2sccc2C#N)cc1)Cc1ccno1 | -5.875%
31 | O=C1CC(c2ccccc2F)c2c(n3ccsc3nc2=O)N1 (stereo not given) | 13.25%
32 | Cc1cnn(CC2CCCN2C(=O)c2cn(C)c3ccccc23)c1 (stereo not given) | 141.3%
33 | COCCOCC(=O)Nc1ccccc1F | 116.5%
34 | CC1c2ncc(Cn3cccn3)n2CCN1c1ncccn1.O=C(O)C(F)(F)F (stereo not given) | 86.74%
35 | Cc1ncsc1CCN(C)C1CCN(c2ncnc3[nH]cnc23)CC1 | 13.21%
36 | Cc1nc(Cn2c3c(ccc2=O)CCN(CC2CCC2)CC3)cs1.O=C(O)C(F)(F)F.O=C(O)C(F)(F)F | -14.62%
37 | O=C(c1cnccn1)N1CCN2C[C@H](OCC3CC3)C[C@H]2C1 | -2.249%
38 | CN1CCN(Cc2cn3c(n2)CN(C(=O)c2cccn2C)CC3)CC1.O=C(O)C(F)(F)F.O=C(O)C(F)(F)F | 2.395%
39 | Cc1noc(C(C)Nc2ccc3oc(=O)[nH]c3c2)n1 (stereo not given) | -7.057%
40 | Cc1ccc(C)c(OCCNC(=O)C2CCOC2)c1 (stereo not given) | -7.675%
41 | CN(Cc1cnn(C)c1)Cc1nc(Cc2cccc(Cl)c2)no1 | 5.655%
42 | NC(=O)CSCCC(=O)NCC1CC1 | 101.8%
43 | O=C(Nc1cnn(CCN2CCOCC2)c1)c1ccccc1O | -9.189%
44 | CN(C)C(=O)[C@@H]1C[C@@H]2CCN(C3CCOCC3)C[C@H]2O1.O=C(O)C(F)(F)F | 104.8%
45 | CC(C)c1nc(CNc2ccc(CNS(C)(=O)=O)cc2)cs1 | -10.73%
46 | O=C(c1c2c(NCC3CC3)ncnc2n2ccccc12)N1CCCC1 | 17.48%
47 | CC(C)(C)OC(=O)N1CC(CC(=O)NCc2ccsc2)C1 | -134.2%
48 | CN(C)S(=O)(=O)N1CCC2(CC1)CC(OCC1CC1)CO2 (stereo not given) | -4.528%
49 | Cc1cc(=O)n2ncnc2n1CC(O)c1ccccc1 (stereo not given) | -22.33%
50 | CS(=O)(=O)NC[C@]12COC[C@H]1CN(C(=O)c1ccoc1)C2 | -2.074%

Row | SMILES | Percent Effect
51 | O=C(O)c1ccnc(-c2ccnc(NCCc3ccc(F)cc3)n2)c1 | -8.109%
52 | CN(C)CCN1CCO[C@H]2CN(C(=O)N(C)C)C[C@H]21.O=C(O)C(F)(F)F.O=C(O)C(F)(F)F | 6.005%
53 | Cn1nc(CNC(=O)c2cccc(C(F)(F)F)c2)c2c1CCOC2 | 111.4%
54 | O=c1n(Cc2ccccn2)nc(C2CCNCC2)n1Cc1ccccc1 | -4.835%
55 | COc1cccc(CCC2CCCCN2)c1 (stereo not given) | 69.8%
56 | CCOc1ccc(CN2CCN(C(=O)c3cc(C4CC4)[nH]n3)CC2)cc1 | 100.1%
57 | CCOC(=O)CC1CCCCN1C(=O)CCc1cc(Cl)no1 (stereo not given) | -3.772%
58 | CC(=O)N1CCC2(CC1)CNc1ccc(F)cc12 | -3.15%
59 | CCSc1cncc(NCc2ccc(N3CCNC(=O)C3)cc2)n1 | -9.871%
60 | COC1CCCN(Cc2cc(O)c3cc(C)cc(C)c3n2)C1 (stereo not given) | -4.558%
61 | O=C(O)C(F)(F)F.c1cncc(COC2COC3(CCN(c4cnccn4)CC3)C2)c1 (stereo not given) | 8.045%
62 | CCS(=O)(=O)NCc1cc(Br)c(OC)c(OC)c1 | -0.2028%
63 | CCn1c(C)nnc1SCCNC(=O)c1cnc(C(C)(C)C)nc1O | -1.576%
64 | CNC(=O)CN1CCO[C@H]2CN(CC3CCOC3)C[C@H]21.O=C(O)C(F)(F)F.O=C(O)C(F)(F)F (stereo not given in full) | 19.99%
65 | O=C(Nc1ccc(F)c(-n2cccc2)c1)NC1(CCO)CCOCC1 | 29.93%
66 | CNC(=O)C1(CCCc2ccncc2)CCN1.O=C(O)C(F)(F)F (stereo not given) | 127.6%
67 | COC(=O)c1cccn1C1CCN(Cc2cnc3ccccn23)CC1 | 132%
68 | CSCCNC(=O)C1CCC(=O)N(C2CCCC2)C1 (stereo not given) | -26.76%
69 | COc1ccc2c(c1)CN(c1cc(N3CCCC3CO)ncn1)CC2 (stereo not given) | -11.42%
70 | COCCc1noc(CN(C)c2nc(C)cc(C)n2)n1 | 101%
71 | CN1CCN(C2CCN(Cc3nc(-c4ccoc4)no3)CC2)C1=O | 101.9%
72 | O=C(NCc1cccnc1)c1nc2c(s1)CCCN2c1ncccn1 | -3.859%
73 | CCN1CC(C(=O)NC(C)(C)CNC(=O)OC(C)(C)C)CC1=O (stereo not given) | -0.2967%
74 | O=C(CNCCn1cccn1)NCC1(c2ccccc2)CCOCC1 | 92.49%
75 | COc1cccc(CCC(=O)N2CCCCC2Cn2cccn2)c1 (stereo not given) | -6.08%

Row | SMILES | Percent Effect
76 | CNS(=O)(=O)Cc1ccc(CNC(=O)c2cccc(C)n2)cc1 | 2.12%
77 | Cc1cccc(-n2c(C)cc(C(=O)N3CCn4c(C)nnc4C3)c2C)c1 | 1.537%
78 | CCc1c(C)nc2n(c1=O)CC(C(=O)Nc1ccccc1C)CS2 (stereo not given) | 112.9%
79 | Cn1cnc2c1CCN(CC(=O)N(Cc1ccsc1)C1CC1)C2 | -10.64%
80 | FC(F)c1nnc2ccc(N3CCC4(CCCCC4)C3)nn12 | -13.07%
81 | CCCNC(=O)CN1CCC(NCc2c(C)nn(C)c2OC)CC1 | -12.27%
82 | COc1cccc(OCC2CCCN(C(C)=O)C2)c1 (stereo not given) | -1.082%
83 | CC(c1nc(C(C)(C)C)no1)N1CCN(Cc2ccc(C#N)cc2)CC1 (stereo not given) | 107.5%
84 | CC(=O)NCCc1ccc(S(=O)(=O)N(C)C(C)CC(C)C)s1 (stereo not given) | 2.114%
85 | COc1c(C2CCCN2c2ncnc3ccsc23)c(C)nn1C (stereo not given) | 5.005%
86 | Cc1nc(CN2CCC(O)(c3ccccc3F)CC2)c2ccccn12.O=C(O)CC(O)(CC(=O)O)C(=O)O | 94.96%
87 | CS(=O)(=O)CCn1ccc(NCc2ccc(C#N)cc2)n1 | 4.656%
88 | CCn1cc(S(=O)(=O)NC2CCCC2)cn1 | 8.847%
89 | COC1(CNS(=O)(=O)c2ccccc2Br)CCSC1 (stereo not given) | -11.32%
90 | CC(C)(O)CN1CCN(C(=O)c2cccnc2O)CC1 | -5.606%
91 | COc1ccccc1-c1cc(NC(=O)CCS(=O)(=O)C2CCCC2)[nH]n1 | 7.035%
92 | CC(=O)Nc1ccc([C@@H](O)[C@H]2COCC(=O)N2CC(C)C)cc1 | -7.535%
93 | O=C1CC[C@H](C(=O)N(Cc2cccc(Br)c2)C2CC2)N1 | 5.086%
94 | O=C1CC(c2ccsc2)c2sc(C(=O)O)c(-c3ccccc3)c2N1 (stereo not given) | 15.35%
95 | O=C(CN1CCCc2c(F)cc(Br)cc21)N1CCCC1 | -2.164%
96 | COc1c(CNCc2nnc3n2CCCCC3)c(C(C)C)nn1C.Cl | 3.985%
97 | COC(=O)c1ccc(N2CCC(c3ccccc3)CC2)nn1 | -9.28%
98 | CCc1nc(C2CCCN(c3nccc(C)n3)C2)no1 (stereo not given) | -0.3429%
99 | O=C(C[C@H]1[C@H]2CN(c3ncccn3)C[C@@H]12)Nc1cccnc1.O=C(O)C(F)(F)F.O=C(O)C(F)(F)F | -0.113%
100 | CC(C)[C@H]1CN(C(=O)CC2CCC2)C[C@@H]1N(C)C | 88.21%
